# Tb PYK inh: qHTS of Trypanosoma Brucei Inhibitors | pyruvate kinase (Trypanosoma brucei), Q57TT1 | TbPYK enzyme, Kinase-Glo Plus ATP luminescence, 45 min | Potency, µM (top dose mostly 76.8 µM), for the others: at the highest dose activity, negative = inhibition, hits mostly inhibitors | hit rate 0.12% among 410,000 | AID 624173, 2012; note: potency is the fitted concentration of half-maximal effect; % is set by controls: 0 for no effect and ±100 for the full control effect; nearly all actives have a fitted effect of over 50% in size
#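 Assay buffer: 50 mM TEA pH 7.2, 100 mM KCl, 10 mM MgCl2, 0.05% BSA, 0.01% Tween-20. Pyruvate kinase from T. brucei plus substrate met compound, then ADP (130 uM final). Luminescence was read post 45 min RT.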
# Giardia FBPA inh: qHTS Assay for Inhibitors of Fructose-1,6-bisphosphate Aldolase from Giardia Lamblia; purified Giardia FBPA; Potency, µM (series often up to 59.6 µM), for the others: at the top dose activity, negative = inhibition, hits mostly inhibitors; hit rate 0.71% among 290,000; note: potency is the fitted concentration of half-maximal effect; % is set by controls: 0 for no effect and ±100 for the full control effect; nearly all actives have a fitted effect of over 55% in size
#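 Giardia FBPA (40 nM reagent) was preincubated 10 min at RT with compound (up to 57.5 uM final), then substrate plus GAPDH/TPI/NAD/arsenate coupling system with diaphorase/resazurin was added; resorufin fluorescence (525/598 nm) was read after 20 min.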
# LmPK inhibitor: qHTS Assay for Inhibitors of Leishmania Mexicana Pyruvate Kinase (LmPK) | Q27686 | purified LmPK, Kinase-Glo ATP luminescence, 1 h | Potency, µM (highest dose often 57.5 µM), inactives show at the top dose activity change, negative = inhibition, hits mostly inhibitors | hit rate 0.37% among 290,000; note: potency is the fitted concentration of half-maximal effect; % is set by controls: 0 for no effect and ±100 for the full control effect
# Target sequence (Q27686 whole entry, looked up): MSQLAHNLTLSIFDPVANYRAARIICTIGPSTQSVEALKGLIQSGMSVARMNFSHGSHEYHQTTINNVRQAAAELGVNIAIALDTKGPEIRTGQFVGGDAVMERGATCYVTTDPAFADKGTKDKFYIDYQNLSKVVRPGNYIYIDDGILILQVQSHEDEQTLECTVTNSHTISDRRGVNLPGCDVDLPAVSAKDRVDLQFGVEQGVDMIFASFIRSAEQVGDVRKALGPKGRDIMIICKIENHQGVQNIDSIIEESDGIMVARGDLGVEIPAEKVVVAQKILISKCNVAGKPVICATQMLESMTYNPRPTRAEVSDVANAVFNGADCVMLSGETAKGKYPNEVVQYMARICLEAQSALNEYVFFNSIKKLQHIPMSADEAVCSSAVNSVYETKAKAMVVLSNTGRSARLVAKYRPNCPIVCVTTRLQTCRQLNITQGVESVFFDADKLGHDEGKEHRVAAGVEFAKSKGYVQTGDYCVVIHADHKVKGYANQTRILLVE
#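 0.1 nM LmPK, 0.5 mM PEP, 0.1 mM ADP; 50 mM imidazole pH 7.2, 7 mM MgCl2, 50 mM KCl; 1 h RT. Kinase-Glo luminescence readout, normalized to no-enzyme (full inhibition) and uninhibited wells.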
# Shiga inhibitor: A qHTS for Small Molecule Inhibitors of Shiga Toxin; Vero cells, Shiga toxin protein synthesis inhibition reporter; inhibition, % at 38.7 µM; hit rate 9.2% among 290,000; AID 2315, 2010; in the data active = inhibition mostly above about 28%, no sharp cut-off; inactive = mostly below about 43%; note: 0% is about no effect
# CHX counter: Cycloheximide Counterscreen for Small Molecule Inhibitors of Shiga Toxin. cell reporter, cycloheximide protein synthesis inhibition counterscreen. max response, %. hit rate 12% among 300,000; in the data active = max response mostly above about 13%, no sharp cut-off; inactive = mostly below about 14%; note: read at 38.3 µM for the half of the compounds with a filed dose; 0% is about no effect
# RE007 growth inh: qHTS Assay for Inhibitors of the HIV-1 protein Vpr; S. pombe RE007 Vpr strain, BacTiter-Glo ATP luminescence, 24 h; Potency, µM (titrated, usually from 92.2 µM), without a hit: at the top dose activity change, negative = less growth, actives largely listed as inhibitors; hit rate 0.21% among 360,000; AID 651644, 2012; active = well fitted falling curve with a large enough effect; inconclusive = small, poorly fitted or top-dose-only effect; inactive = no such curve, though single readings can be large or run the other way; note: potency is the fitted concentration of half-maximal effect; % is set by controls: 0 for no effect and ±100 for the full control effect; nearly all actives have a fitted effect of over 50% in size
#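 Fission yeast strain RE007, carrying one chromosomally integrated HIV-1 vpr copy, was seeded at OD 0.01 in PMG+AL medium with 23 nL pinned compound. After 24 h at 30 °C and 99% humidity, viability was read by BacTiter-Glo luminescence.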
# An asterisk follows results filed as active; u = inconclusive; x = not tested or not shown. This is one part of a sample in which hits are shown more often than they occur. Unless noted, calls come from the whole dose curve; as a rule, active = well fitted curve in the direction sought with a large enough effect; inconclusive = small, poorly fitted or top-dose-only effect, or another doubt; inactive = no such curve, though single readings can be large; an effect the other way counts as inactive or inconclusive.
SMILES,Tb PYK inh,Giardia FBPA inh,LmPK inhibitor,Shiga inhibitor,CHX counter,RE007 growth inh
O=C(N/N=C/c1ccc(-c2ccccc2Cl)o1)c1ccccc1,3.3%,1.0%,-3.7%,68.6*,31.6*,3.8%
O=C(O)c1ccc(N2C(=O)c3cccnc3C2=O)cc1,6.0%,u,0.6%,30.1,19.3*,u
COc1ccc(NC(=S)N/C(=N/S(=O)(=O)c2ccc(C)cc2)c2ccccc2)cc1,0.0%,-21.5%,-6.3%,60.8*,34.1*,-19.0%
CCOc1ccc(C(=O)Nc2ccc3oc(-c4cccc5ccccc45)nc3c2)cc1,-5.2%,x,x,x,x,x
O=C(NCCn1cc(SCc2ccccc2)c2ccccc21)c1c(F)cccc1F,-4.3%,-18.9%,1.6%,25.1,6.9,-4.8%
Cc1ccc2nc(NC(=O)CNS(=O)(=O)c3ccc(Br)s3)sc2c1,-1.8%,9.2%,8.3%,15.3,22.4*,10.5%
O=C(CSc1nc2c([nH]c3ccccc32)c(=O)n1-c1ccccc1F)Nc1cccc(Cl)c1,5.0%,x,x,x,x,x
Cc1cc(NC(=O)Nc2ccccc2Cl)no1,-6.2%,5.2%,-9.3%,63.7*,27.0*,3.1%
CCOC(=O)C1CCN(C(=O)/C=C/c2ccc3c(c2)OCO3)CC1,-5.0%,4.2%,2.7%,76.5,28.7*,-12.5%
CC(=O)c1ccc(NC(=O)c2ccc(N3C(=O)c4cccnc4C3=O)cc2)cc1,2.5%,-4.9%,1.9%,32.0,22.1*,-0.6%
COc1ccc(N2C(=S)NC3N2C(=S)NC3(C)c2ccccc2)cc1 (stereo not given),-14.6%,u,-7.1%,55.6*,36.8*,32.6%
COc1ccc(NC(=O)C(c2ccccn2)N(C(C)=O)c2ccc(C)cc2)cc1 (stereo not given),3.7%,-10.8%,-2.8%,60.3*,15.8*,-5.7%
O=S(=O)(Nc1ccc2nc(-c3ccc(F)cc3)oc2c1)c1ccccc1,-0.8%,x,x,x,x,x
Cc1cc(C)cc(NC(=O)C2CCCN(c3ncccn3)C2)c1 (stereo not given),-4.8%,x,0.1%,2.3,11.5*,3.7%
COc1ccccc1CN1CC[C@@]2(CCCN(C(=O)c3cccn3C)C2)C1,-5.3%,-8.8%,x,x,x,x
Clc1cccc(CSc2ccc(-c3ccco3)nn2)c1,-11.3%,-1.0%,-1.8%,61.1*,31.2*,-25.3%
C=CCNc1oc(-c2ccc(Cl)cc2)nc1C#N,-9.5%,x,x,x,x,x
CCOC(=O)C1(CC2CC2)CCN(C(=O)c2ocnc2C)CC1,-0.5%,1.9%,-7.2%,75.7*,43.5*,-5.5%
CCOC(=O)C1CCN(Cc2ccc(OC)cc2OC)CC1,-5.4%,u,-5.5%,-12.3,-3.7,1.3%
Cc1nc(/C(N)=N/OC(=O)c2ccccc2Cl)c(C(F)(F)F)o1,-21.0%,0.0%,12.6µM*,91.3*,52.5*,-7.6%
O=C(c1ccco1)N1CCN(c2ncnc3c2cnn3-c2ccccc2)CC1,0.2%,0.4%,3.8%,40.9,25.2*,u
COc1cccc(N2CCN(C(=O)c3ccc(C)c(NC(=O)c4nsc5ccccc45)c3)CC2)c1,-7.1%,x,x,x,x,x
CC(Oc1ccc(F)cc1)C(=O)N(CCC1=CCCCC1)c1c(N)n(Cc2ccccc2)c(=O)[nH]c1=O (stereo not given),-7.1%,x,x,x,x,-15.3%
O=C(Cc1cccs1)Nc1ccccc1,0.1%,-5.1%,0.5%,30.4,3.6,-21.8%
CCOC(=O)c1sc(=NC(=O)CCS(=O)(=O)c2ccccc2)n(C)c1C,0.1%,8.3%,5.3%,1.0,7.5,4.7%
SMILES,Tb PYK inh,Giardia FBPA inh,LmPK inhibitor,Shiga inhibitor,CHX counter,RE007 growth inh
CNC(=O)Oc1ccc(-c2cn3cc(C)ccc3n2)cc1,-1.3%,-32.2%,-22.0%,5.6,-1.9,u
COc1ccc(-n2cc(C(=O)N(CCN(C)C)Cc3ccccc3)c3ccccc3c2=O)cc1,-1.4%,x,x,x,x,x
CCc1noc(C)c1C(=O)Nc1cc(S(=O)(=O)N2CCOCC2)ccc1OC(C)C,-1.8%,x,x,x,x,0.2%
C=CCn1c(Sc2ncc([N+](=O)[O-])s2)n[nH]c1=O,-9.0%,u,5.9%,32.0,21.1*,u
CC1CCCN(CCCOc2ccccc2-c2ccccc2)C1 (stereo not given),18.0%,u,-2.2%,0.3,-2.5,-17.7%
CCCCC(=O)OCC(=O)c1[nH]c(C)c(C(=O)OCC)c1C,6.5%,3.9%,1.7%,84.5*,31.4*,1.2%
Cc1ccnc2nc(C(=O)Nc3nc4ccccc4s3)nn12,-0.9%,-23.0%,-16.0%,62.0*,44.7*,-16.4%
CCOC(=O)c1c(NC(NC(=O)C(C)C)C(Cl)(Cl)Cl)sc2c1CCC2 (stereo not given),6.4%,-2.5%,-0.2%,34.7,15.5*,6.0%
O=C(Nc1cccc(C(=O)N2CCN(c3ccc(F)cc3)CC2)c1)c1nsc2ccccc12,-5.2%,x,x,x,x,x
O=C(N/N=C/c1ccncc1)c1cc2ccccc2cc1O,-13.0%,x,-0.5%,30.9*,31.5*,6.4%
CCOC(=O)N1C(COCc2ccccc2)C=CCS1(=O)=O (stereo not given),x,-0.3%,x,180.8*,77.9*,x
O=C(NCCc1ccccc1)c1ccc([N+](=O)[O-])cc1,-10.3%,x,-11.7%,56.3,5.8,-5.1%
COC(=O)c1sccc1NC(=S)N(C)C1CCCCC1,6.7%,-0.5%,-3.4%,17.4,6.7,-18.4%
NC(CCc1ccccc1)c1csc(Nc2ccccn2)n1 (stereo not given),0.3%,x,x,x,x,2.2%
CC(=O)c1ccc(NC(=O)COCc2cc(-c3ccco3)on2)cc1,4.4%,x,x,x,x,x
CCOc1ccccc1Nc1nc2ccccc2nc1NS(=O)(=O)c1ccc(Cl)cc1,-2.0%,x,x,x,x,x
COc1ccc(NC(=O)CSc2c(C(C)C)cnc3c2c(=O)n(C)c(=O)n3C)c(OC)c1,-9.9%,x,x,x,x,x
O=C(COc1ccc(Br)cc1CO)Nc1ccc(S(=O)(=O)N2CCCCC2)cc1,3.5%,x,x,x,x,-0.3%
Clc1ccccc1-c1nc(-c2ccc(Br)o2)no1,-7.9%,12.0%,1.2%,129.5*,37.4*,-17.2%
CCOc1ccccc1OCCCOc1ccc(C)cc1Cl,-7.8%,2.3%,-8.3%,61.5*,23.1*,-17.9%
Cn1c(NC(=S)Nc2ccccc2)nc2ccccc21,-21.0%,-2.3%,-5.7%,64.8*,47.2*,0.6%
Cc1cccc(NC(=O)c2oc3ccc(S(=O)(=O)N4CCC5(CC4)OCCO5)cc3c2C)c1C,-4.5%,x,x,x,x,x

# From PubChem BioAssay
